Compound activity: PubChem, National Center for Advancing Translational Sciences (NCATS)
TRHR PAM – qHTS for Small Molecule Agonists and Allosteric Enhancers of Human TRH Receptor: Primary Screen for Enhancers; Thyrotropin-releasing hormone receptor (Homo sapiens), P34981; AID 493056, 2011; actives 0.66% (n = 360,000); TRHR cells, fluo-8 calcium fluorescence, EC20 TRH enhancement; enhancement, % at 2 µM; in the data active = enhancement above about 30%
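Enhancer read-out: after compound pinning and an initial kinetic agonist-mode read, an EC20 of TRH (10 nM final) was injected and fluo-8 calcium signal (Ex 480/Em 530) followed at 1 s/cycle for 100 cycles in TRHR-expressing cells.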
TRHR ag – qHTS for Small Molecule Agonists and Allosteric Enhancers of Human TRH Receptor: Primary Screen for Agonists. Thyrotropin-releasing hormone receptor (Homo sapiens), P34981. activation, % at 2 µM. AID 493084, 2011. actives 0.18% (n = 360,000). TRHR cells, calcium flux fluo-8, FDSS agonist mode
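TRHR-expressing cells loaded with fluo-8 calcium dye; 23 nL library compound pin-transferred, kinetic FDSS fluorescence (Ex 480/Em 530) recorded about 180 s for agonist-induced calcium release, before a 10 nM TRH EC20 addition for potentiator mode.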
D1 antagonist – Antagonist of Human D 1 Dopamine Receptor: qHTS; activity change, negative = inhibition, % at 10 µM; actives 3.2% (n = 360,000); HEK293 TREx D1 cells, calcium flux, dopamine EC80; stronger effect = lower value; D(1A) dopamine receptor (Homo sapiens), P21728; in the data active = activity change below about -30%
Target sequence (P21728 whole entry, looked up): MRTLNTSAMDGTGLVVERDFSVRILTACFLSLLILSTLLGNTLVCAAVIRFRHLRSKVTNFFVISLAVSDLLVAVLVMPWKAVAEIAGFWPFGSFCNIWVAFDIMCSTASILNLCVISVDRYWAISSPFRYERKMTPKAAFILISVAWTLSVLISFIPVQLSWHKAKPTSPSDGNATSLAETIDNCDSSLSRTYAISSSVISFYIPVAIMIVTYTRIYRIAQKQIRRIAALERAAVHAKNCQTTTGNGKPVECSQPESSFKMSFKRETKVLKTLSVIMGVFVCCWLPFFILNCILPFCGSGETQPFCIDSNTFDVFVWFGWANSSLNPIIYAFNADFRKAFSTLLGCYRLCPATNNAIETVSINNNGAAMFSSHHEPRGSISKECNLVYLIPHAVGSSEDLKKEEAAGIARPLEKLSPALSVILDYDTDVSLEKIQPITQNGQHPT
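After overnight tetracycline induction at 30 C, force-coupled D1 HEK293 cells took up a no-wash calcium dye at room temperature. Compounds were added and monitored 180 s, and the response to EC80 dopamine was then recorded.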
D1 potentiator – Potentiators of Human D1 Dopamine Receptor: qHTS. D(1A) dopamine receptor (Homo sapiens), P21728. actives 0.036% (n = 360,000). HEK293 TREx D1 cells, calcium flux, dopamine EC20 potentiation. potentiation, % at 10 µM; in the data active = potentiation above about 30%
D1 ag – Allosteric Agonists of the Human D1 Dopamine Receptor: qHTS. AID 504660, 2011. HEK293 T-REx D1 cells, calcium flux, agonist mode. D(1A) dopamine receptor (Homo sapiens), P21728. actives 1% (n = 360,000). activation, % at 2 µM
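Agonism was scored from calcium flux recorded over 180 s (1 read/s) after pintool compound addition, following a 10-cycle baseline. Cells were inducible force-coupled HEK293 TREx D1, plated overnight at 30 C and loaded with no-wash calcium dye.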
Hits are given with their value. An excerpt weighted towards active compounds, which were near 4.6% of everything screened. Cut-off read from the data, not from the text of the source, unless noted: active = activation above about 30%; inactive = the rest.

`O=C(CCn1c(=O)[nH]c2ccccc2c1=O)N1CCN(c2ccc(Cl)cc2)CC1` gave TRHR PAM inactive, TRHR ag inactive, D1 antagonist -32, D1 potentiator inactive and D1 ag inactive.
Cc1nc2c(c(SCC(=O)Nc3ccccc3C(F)(F)F)n1)CCC2 was read as TRHR PAM inactive, TRHR ag inactive, D1 antagonist inactive, D1 potentiator inactive and D1 ag inactive.
COc1ccccc1OCCNC1CCCC1 was read as TRHR PAM inactive, TRHR ag inactive, D1 antagonist inactive, D1 potentiator inactive and D1 ag inactive.
`N#CCSc1nc2c(cc1C#N)CCCC2` gave TRHR PAM inactive, TRHR ag inactive, D1 antagonist -31.8, D1 potentiator inactive and D1 ag inactive.
COc1cccc(/C=C(\CC(=O)O)c2nc3ccccc3s2)c1 was read as TRHR PAM 34, TRHR ag inactive, D1 antagonist inactive, D1 potentiator inactive and D1 ag inactive.
`COc1ccccc1NC(=O)c1ccc(NC(=O)CSc2nc(N)cc(=O)[nH]2)cc1` gave TRHR PAM inactive, TRHR ag inactive, D1 antagonist inactive and D1 ag inactive.
Screening COc1cccc(OCc2cc(C(=O)N(C)C3CC(C)(C)NC(C)(C)C3)no2)c1 returned TRHR PAM inactive, TRHR ag inactive, D1 antagonist inactive, D1 potentiator inactive and D1 ag inactive.
`Cc1ccc(Cl)cc1-n1ncc2c(Nc3cccc(C)c3C)ncnc21` gave TRHR PAM inactive, TRHR ag inactive, D1 antagonist inactive, D1 potentiator inactive and D1 ag 57.
Screening COC(=O)c1ccc(C(=O)OC)c(NC(=O)N2CC3CCCN3c3ccccc32)c1 (stereo unspecified) returned TRHR PAM inactive, TRHR ag inactive, D1 antagonist inactive, D1 potentiator inactive and D1 ag inactive.
CCOc1ccc(-c2nnc(NC(=O)CCCOc3cccc(C)c3)o2)cc1 was read as TRHR PAM inactive, TRHR ag inactive, D1 antagonist -33.0, D1 potentiator inactive and D1 ag inactive.
`CCOC(=O)c1ccc(NC(=O)CSc2nc(C)c(Cc3ccccc3)c(=O)[nH]2)cc1` gave TRHR PAM inactive, TRHR ag inactive, D1 antagonist -30, D1 potentiator inactive and D1 ag inactive.
Screening COc1ccc(NC(=O)NC2CCCc3ccccc32)cc1OC (stereo unspecified) returned TRHR PAM inactive, TRHR ag inactive, D1 antagonist inactive, D1 potentiator inactive and D1 ag inactive.
Screening CCCCCc1nnc(NC(=O)c2ccc3nc[nH]c3c2)s1 returned TRHR PAM inactive, TRHR ag inactive, D1 antagonist inactive and D1 ag inactive.
Screening O=S(=O)(c1ccc(-c2cc(C(F)(F)F)on2)s1)N1CCN(c2cccc(Cl)c2)CC1 returned TRHR PAM inactive, TRHR ag inactive, D1 antagonist inactive, D1 potentiator inactive and D1 ag inactive.
Screening Cc1cccc2c1-c1sc(C(=O)N3CCN(c4ccccc4)CC3)cc1CO2 returned TRHR PAM inactive, TRHR ag inactive, D1 antagonist -32.5, D1 potentiator inactive and D1 ag inactive.
O=C1c2ccccc2C(=O)N1C1CCCCC1 was read as TRHR PAM inactive, TRHR ag inactive, D1 antagonist inactive, D1 potentiator inactive and D1 ag inactive.
Cc1cccc(-c2nc(CCNC(=O)COc3ccccc3)cs2)c1 was read as TRHR PAM inactive, TRHR ag inactive, D1 antagonist inactive, D1 potentiator inactive and D1 ag inactive.
`O=C(Nc1ccc(F)cc1F)c1cc2c(=O)n3ccccc3nc2s1` gave TRHR PAM inactive, TRHR ag inactive, D1 antagonist inactive, D1 potentiator inactive and D1 ag inactive.
CCOCCCNC(=O)C(c1ccc(Cl)cc1)N(Cc1cccs1)C(=O)c1ccc(NC(C)=O)cc1 (stereo unspecified) was read as TRHR PAM inactive, TRHR ag inactive, D1 antagonist inactive, D1 potentiator inactive and D1 ag inactive.
Screening OC(CNCCc1ccc(C(F)(F)F)cc1)COc1cccc2ccccc12 (stereo unspecified) returned TRHR PAM inactive, TRHR ag inactive, D1 antagonist inactive, D1 potentiator inactive and D1 ag 42.1.
Screening Cc1cc(C(=O)CN2C(=O)NC(c3ccccc3)(c3ccccc3)C2=O)c(C)n1Cc1ccco1 returned TRHR PAM inactive, TRHR ag inactive, D1 antagonist inactive, D1 potentiator inactive and D1 ag inactive.
`CCCC(=O)OCCNc1cc(Sc2nc3ccccc3[nH]2)c2nonc2c1[N+](=O)[O-]` gave TRHR PAM inactive, TRHR ag inactive, D1 antagonist -49, D1 potentiator inactive and D1 ag inactive.
Screening COc1ccc(C)cc1NC(=O)CSc1nc(=O)n(Cc2cccnc2)c2c1CCC2 returned TRHR PAM inactive, TRHR ag inactive, D1 potentiator inactive and D1 ag inactive.
Screening Cc1c(CCOC(=O)C23CC4CC(CC(C4)C2)C3)sc[n+]1CC#N returned TRHR PAM 41, TRHR ag inactive, D1 antagonist inactive, D1 potentiator inactive and D1 ag inactive.
Cc1cccc(OCC(=O)NNC(=O)c2ccc3nc[nH]c3c2)c1 was read as TRHR PAM inactive, TRHR ag inactive, D1 antagonist inactive, D1 potentiator inactive and D1 ag inactive.
Screening CCn1nc(C)c(CCN(C)C(=O)Nc2cc(Cl)ccc2C)c1C returned TRHR PAM inactive, TRHR ag inactive, D1 antagonist inactive, D1 potentiator inactive and D1 ag inactive.
O=C(COC(=O)c1ccc(C(F)(F)F)cc1)Nc1cccc(S(=O)(=O)N2CCCCC2)c1 was read as TRHR PAM inactive, TRHR ag inactive, D1 antagonist inactive, D1 potentiator inactive and D1 ag inactive.
Cc1ccc(Cn2nc(C)c(NC(=O)c3cc(C)no3)c2C)cc1 was read as TRHR PAM inactive, TRHR ag inactive, D1 antagonist -78 and D1 ag inactive.
`COC(=O)CC(NS(=O)(=O)c1cccs1)c1ccccc1Cl` (stereo unspecified) gave TRHR PAM inactive, TRHR ag inactive, D1 antagonist inactive, D1 potentiator inactive and D1 ag inactive.
O=C(Nc1cccc([N+](=O)[O-])c1)c1cc2ccccc2cc1O was read as TRHR PAM inactive, TRHR ag inactive, D1 antagonist -42, D1 potentiator inactive and D1 ag inactive.
For CC(=O)c1ccc(NC(=O)c2ccc3snnc3c2)cc1 the results were TRHR PAM inactive, TRHR ag inactive, D1 antagonist inactive, D1 potentiator inactive and D1 ag inactive.
